According to PubChem BioAssay AID1851 (National Center for Advancing Translational Sciences (NCATS), 2009):
“And” between values parts separate entries of the source, which are not always exact repeats. Equal entries are not always repeated. About 5,800 (36%) of roughly 16,000 compounds were called active. Roughly 23% stayed inconclusive and do not appear here. Calls come from the whole dose curve; as a rule, active = well fitted curve in the direction sought with a large enough effect; inconclusive = small, poorly fitted or top-dose-only effect, or effect the other way; inactive = no such curve, though single readings can be large or run the other way. Some of the results follow.

Biological target: Cytochrome P450 2C19 (Homo sapiens) (UniProt P33261)
Assay: Cytochrome panel assay with activity outcomes
Settings: recombinant CYP, pro-luciferin dealkylation, luminescence, p450-cyp2c19; series mostly up to 57.1 µM; activity, negative = inhibition: at the top concentration
% is set by controls: 0 for no effect and ±100 for the full control effect.

Cytochrome P450 2C19 (Homo sapiens), sequence (P33261 whole entry, looked up): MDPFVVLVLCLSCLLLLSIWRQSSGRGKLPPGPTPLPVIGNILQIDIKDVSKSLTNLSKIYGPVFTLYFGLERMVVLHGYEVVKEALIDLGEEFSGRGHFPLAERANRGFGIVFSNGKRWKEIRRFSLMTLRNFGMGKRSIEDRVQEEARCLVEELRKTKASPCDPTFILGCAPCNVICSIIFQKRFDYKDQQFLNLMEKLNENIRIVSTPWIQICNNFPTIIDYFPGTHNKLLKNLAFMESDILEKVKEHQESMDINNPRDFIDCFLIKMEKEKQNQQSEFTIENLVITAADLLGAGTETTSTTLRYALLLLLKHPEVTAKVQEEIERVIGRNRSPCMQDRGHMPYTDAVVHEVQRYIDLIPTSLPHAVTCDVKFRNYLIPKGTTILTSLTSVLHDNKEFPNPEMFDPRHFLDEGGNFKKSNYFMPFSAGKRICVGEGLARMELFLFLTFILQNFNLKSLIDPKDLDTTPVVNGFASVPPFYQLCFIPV

Row | SMILES | activity, negative = inhibition | AC50
1 | C=CCn1c(=O)c(C(=O)NCCN(CC)CC)c(O)c2ccccc21 |  | inactive
2 | Cn1cccc1C(=O)N1CCC[C@@]2(CCN(Cc3nccs3)C2)C1 | -8.84% (inactive) | 
3 | CC(=O)N1CCC2(CCCN(c3ccccn3)C2)CC1 | -20.4% (inactive) | 
4 | O=C(O)CCc1ccc(-c2ccc(Cl)cc2)n1CCC(=O)O | -23.8% (inactive) | 
5 | O=C(CN(C(=O)CSc1nc2ccccc2o1)c1cccc(F)c1)NC1CCCCC1 |  | 1 µM (active)
6 | COc1ccc(-c2csc(N3C(=N)SCC3=O)n2)cc1 | -31.8% (inactive) | 
7 | CO[C@H]1COC(=O)C/C=C\[C@H](C)[C@@H](OC)COC(=O)[C@@H](C)COC(=O)C/C=C\[C@@H]1C | -29.5% [at 11.4 µM] (inactive) | 
8 | CCCCOC(OCCCC)[C@H](O)CSc1ccc2ccccc2c1 |  | 3.16 µM (active)
9 | CCCS(=O)(=O)N1CCN(CC2CC=CCC2)CC1 (centres undefined) |  | 3.98 µM (active)
10 | Cc1ccccc1OCC(=O)NC(=S)Nc1ccc(N2CCOCC2)c(Cl)c1 | -29.7% (inactive) | 
11 | CC(C)(C)OC(=O)NCCc1nnc(SCC(=O)Nc2cccc(Cl)c2)o1 |  | 3.98 µM (active)
12 | COc1ccc([N+](=O)[O-])cc1NCc1ccccc1C |  | 2.82 µM (active)
13 | COc1ccc(N2C(=O)CCC(C(=O)O)C2c2ccc(F)cc2)cc1 (centres undefined) | 0.032% (inactive) | 
14 | O=C(c1cc(C(F)(F)F)cc(C(F)(F)F)c1)N1CCC2(CC1)CCN(c1ccncc1)CC2 | -12% (inactive) | 
15 | Cc1cc2c(nc1C)CCCN2C[C@H](O)CN1CCCc2nc(-c3ccc(Br)cc3)ccc21 | -41.3% [at 11.4 µM] (inactive) and -36.7% [at 11.4 µM] (inactive) | 
16 | CN(Cc1ccco1)c1ccnc(-c2ccccc2C(F)(F)F)n1 |  | 7.94 µM (active)
17 | N=C(N)SCc1cccc(-c2nc3ccccc3c(=O)o2)c1 | 16.9% [at 11.4 µM] (inactive) | 
18 | CCOc1c2ccc(C(=O)NCc3ccco3)cc2nn1CC | -25.6% (inactive) | 
19 | O=C(O)c1ccccc1NCn1c(=S)sc2ccccc21 | -40.3% [at 11.4 µM] (inactive) | 
20 | Cc1ccc(-c2c3c(nc4sc(C(N)=O)c(N)c24)CCC3)cc1 |  | 14.1 µM (active)
21 | CO[C@@H]1COC(=O)C/C=C\[C@H](C)COC(=O)[C@H](Cc2ccccc2)NC(=O)C/C=C\[C@H]1C |  | 2.51 µM (active)
22 | OCCN=C1CCCc2c1[nH]c1ccc(Br)cc21 | -15.8% (inactive) | 
23 | O=C(Nc1c[nH]c(=O)[nH]c1=O)Oc1ccccc1 | -12.9% [at 11.4 µM] (inactive) | 
24 | COc1ccc(CCNC(=O)c2ccccc2NC(=O)c2ccco2)cc1OC |  | 11.2 µM (active)
25 | O=c1c(-c2nnc(SCc3ccc(Cl)cc3Cl)o2)cccn1Cc1ccccc1 |  | 1.26 µM (active)
26 | CCC(=O)NC(=S)Nc1ccc(NC(=O)COc2ccc(Cl)cc2Cl)cc1 |  | 2.82 µM (active)
27 | COc1ccc(C(=O)Nc2ccc(Cl)cc2C(=O)NCCN2CCOCC2)cc1 |  | 10 µM (active)

Row | SMILES | activity, negative = inhibition | AC50
28 | CC(C)c1cc(C(F)(F)F)nc(NNc2nc(C(C)C)cc(C(F)(F)F)n2)n1 |  | 2.51 µM (active)
29 | CCN(CC)CCCNC(=O)CC1Sc2ccccc2NC1=O (centres undefined) | -24.2% (inactive) | 
30 | CNC(=O)/C(C#N)=c1\s/c(=C/C(=O)OC)c(=O)n1-c1ccccc1 |  | 5.01 µM (active)
31 | Cc1cc2cccc(C)c2nc1SCC(=O)N(C)c1nc(-c2ccccc2)cs1 | -27.1% (inactive) | 
32 | O=C(Oc1ccccc1)N1CCC2(CCCN(c3ccc(-c4ccccc4)cc3)C2)CC1 | 3% (inactive) | 
33 | COc1ccccc1N1CCN(CCCCN2C(=O)CCC2=O)CC1 |  | 10 µM (active)
34 | CC(C)CN1CCC2(CC1)CCN(C(=O)c1cccn1C)CC2 | 28.4% (inactive) | 
35 | COc1cc(C)c(Br)cc1S(=O)(=O)NCc1ccccc1 |  | 4.47 µM (active)
36 | O=c1[nH]c(=O)n(Cc2ccco2)c2c1C(C(F)(F)F)(C(F)(F)F)N=C(CCC1CCCCC1)N2 | -14.8% (inactive) | 
37 | O=C(CNC(=O)c1cccs1)NCC(=O)OCc1ccc(Cl)cc1 |  | 6.31 µM (active)
38 | CS(=O)(=O)N(CC(=O)Nc1c(F)cccc1F)c1ccc(C23CC4CC(CC(C4)C2)C3)cc1 |  | 11.2 µM (active)
39 | COc1ccc(N2CCN(CCNC(=O)c3c(C)cc(=O)oc3C)CC2)cc1 | -20.5% (inactive) | 
40 | COC(=O)C1(CC(C)C)C=C2C(=C(c3ccccc3)C(=O)C2C)CN1 (centres undefined) |  | 39.8 µM (active)
41 | COc1cc(OC)c(OC)cc1C=NCC1(c2ccccc2)CCCC1 | -3.79% (inactive) | 
42 | CS(=O)(=O)Nc1cccc(-c2ccc3ncnc(NC4CCNCC4)c3c2)c1 | 3.78% (inactive) | 
43 | Cn1cc(-c2nc3cnc(Oc4ccccc4)nc3n(C)c2=O)c2ccccc21 | -13.6% (inactive) | 
44 | N#Cc1cccc(NC(=O)N2CC3(CCN(C(=O)c4cc(C(F)(F)F)cc(C(F)(F)F)c4)CC3)C2)c1 |  | 0.631 µM (active)
45 | COc1ccc2sc3ccccc3c(=O)c2c1OC |  | 25.1 µM (active)
46 | COC(=O)[C@@]1(Cc2ccc(F)cc2)[C@H]2c3cc(C(=O)N(C)C)n(Cc4ccc(C)c(F)c4F)c3C[C@H]2CN1C(=O)c1ccccc1 |  | 15.8 µM (active)
47 | COc1ccc(C(=O)NNC(=O)CSc2nnc(COc3ccc4ccccc4c3)n2C)cc1 | -23.2% (inactive) | 
48 | Cc1ccc(S(=O)(=O)/N=C(/Nc2c(C)n(C)n(-c3ccccc3)c2=O)c2ccc(Cl)cc2)cc1 | -27.9% (inactive) | 
49 | CN(C)C(=O)c1ccc(-c2ccc3ncnc(N4CCNCC4)c3c2)cc1 | -11.3% (inactive) | 
50 | O=C1c2c(O)cc(O)cc2O[C@@H](c2ccc(O)c(O)c2)[C@H]1O | -32.5% (inactive) | 
51 | O=C(c1csnn1)N1CCC2(CCCN(c3ccc(-c4ccccc4)cc3)C2)CC1 | -15.8% (inactive) | 
52 | O=c1cc(N2CCN(c3cccc(Cl)c3)CC2)[nH]c(=O)n1C1CCCCC1 |  | 2.51 µM (active)
53 | CC(C)C(=O)C(C)(C)CCc1ccccn1 | -41.1% [at 11.4 µM] (inactive) | 
54 | O=C1CCCC=C1[C@H](O)c1ccc([N+](=O)[O-])cc1 | -22% [at 11.4 µM] (inactive) | 
